Compound activity deposited in PubChem by National Center for Advancing Translational Sciences (NCATS).
Hits are enriched below; roughly 6.1% of the tested compounds scored in any of these assays.
D1 PAM: human D1 dopamine receptor positive modulation; HEK293 TREx D1 cells, calcium flux, dopamine EC20 potentiation; potentiation, % at 10 µM; AID 504651; 360,000 compounds, 0.036% hits; in the data active = potentiation above about 30%; note: 0% is about no effect
Target sequence (P21728 whole entry, looked up): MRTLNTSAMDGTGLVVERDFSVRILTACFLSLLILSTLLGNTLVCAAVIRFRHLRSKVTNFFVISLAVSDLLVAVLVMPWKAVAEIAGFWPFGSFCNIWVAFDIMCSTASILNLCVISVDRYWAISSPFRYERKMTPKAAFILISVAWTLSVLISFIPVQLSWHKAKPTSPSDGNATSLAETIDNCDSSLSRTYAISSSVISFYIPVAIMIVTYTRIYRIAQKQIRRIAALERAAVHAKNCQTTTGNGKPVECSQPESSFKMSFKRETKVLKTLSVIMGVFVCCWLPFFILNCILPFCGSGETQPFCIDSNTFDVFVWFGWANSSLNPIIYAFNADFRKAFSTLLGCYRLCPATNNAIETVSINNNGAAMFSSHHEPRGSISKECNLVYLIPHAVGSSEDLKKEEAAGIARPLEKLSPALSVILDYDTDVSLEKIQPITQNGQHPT
D3 ag: activates the human D3 dopamine receptor; D3R DiscoveRx beta-arrestin cells, luminescence, 90 min; max activation, %; 410,000 compounds, 0.58% hits; AID 652048; in the data active = max activation above about 30%; note: 0% is about no effect
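Cells at 1500/well, incubated overnight, then treated with pinned compounds (dopamine as control) for 90 min at 37 degrees C. DiscoveRx reagent added for 30 - 60 minutes at room temperature; luminescence read.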
D1 antag: antagonists of human D1 dopamine receptor. P21728. 360,000 compounds, 3.2% hits. HEK293 TREx D1 cells, calcium flux, dopamine EC80; stronger effect = lower value. activity change, negative = inhibition, % at 10 µM; in the data active = activity change below about -30%; note: % is set by controls: 0 for no effect and ±100 for the full control effect
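Tetracycline-induced HEK293 Trex D1 cells, force-coupled to calcium, dye-loaded; compounds added and read 180 s, then EC80 dopamine added and calcium flux tracked kinetically another 180 s.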
D3 antag: D3 dopamine receptor (human) antagonism; 360,000 compounds, 2.5% hits; P35462; max response, negative = inhibition, %; D3R cells, DiscoveRx beta-arrestin luminescence, antagonist mode; stronger effect = lower value; in the data active = max response below about -50%; inconclusive = no clear call, values can overlap the other calls; note: % is set by controls: 0 for no effect and ±100 for the full control effect
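Cells expressing the human receptor were seeded at 1500 cells/well, incubated overnight at 37 degrees C in 5% CO2, then exposed to library compounds with dopamine controls for 90 minutes at 37 degrees C before luminescent detection.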
D1 agonist: agonists of human D1 dopamine receptor; 360,000 compounds, 1% hits; activation, % at 2 µM; HEK293 T-REx D1 cells, calcium flux, agonist mode; in the data active = activation above about 30%; note: 0% is about no effect
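Agonism was scored from calcium flux recorded over 180 s (1 read/s) after pintool compound addition, following a 10-cycle baseline. Cells were inducible force-coupled HEK293 TREx D1, plated overnight at 30 C and loaded with no-wash calcium dye.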
Active calls of the source: *; ? = inconclusive; · = no result shown.

SMILES | D1 PAM | D3 ag | D1 antag | D3 antag | D1 agonist
NC(=O)c1ccc(N=C2C(=O)Nc3ccc([N+](=O)[O-])cc32)cc1 | -3.1 | -3.1 | -6.8 | -62.4* | 2.1
O=C(O)C(F)=C(c1ccccc1)c1ccccc1 | · | -5.5 | · | -6.7 | ·
CCC1CCCCN1C(=O)Cn1c(=O)n(CCCCCC(=O)NCc2ccc(F)cc2)c(=O)c2sccc21 (stereo not given) | -1.6 | -0.5 | -5.7 | · | 16.7
Cc1ccc(OCCNc2cc(N3CCN(CCO)CC3)ccc2[N+](=O)[O-])cc1C | -7.5 | -8.6 | 7.4 | -56.0* | 7.1
CCCCN(C)CCCNC(=O)C1CCN(c2nc3ccc(CC)cc3s2)CC1 | 2.8 | -10.7 | -53.0* | · | 83.7*
COCCNC(=S)N1CCN(c2nc(-c3ccc(Cl)cc3)cs2)CC1 | -8.9 | -7.3 | -1.5 | -2.8 | -0.4
COc1ccc(N2C(=O)c3ccccc3NC2c2ccc(OC)c(Cn3cc([N+](=O)[O-])cn3)c2)cc1 (stereo not given) | -9.3 | -0.3 | -38.0* | 26.4 | 0.4
COc1ccc(Cl)cc1Cn1c(C)c(C(=O)NCc2ccccc2C(F)(F)F)sc1=O | · | -7.7 | · | ? | ·
CCCCCC(=O)OCc1ccc(C2=CC(=O)CC(C)(C)C2=O)cc1 | · | 3.6 | · | -23.7 | ·
Clc1ccc(CN2CCc3c([nH]c4ccccc34)C2)cc1Cl | 4.8 | 1.6 | 5.6 | 13.7 | 3.5
OCCC1CN(Cc2cccc(F)c2F)CCN1CCc1ccccc1 (stereo not given) | -0.6 | -13.1 | 4.7 | -19.4 | 0.9
CCC(C)NC(=O)COC(=O)Cc1sc(N)nc1-c1ccc(C)cc1 (stereo not given) | -5.0 | 3.6 | -59.5* | 12.0 | 3.1
CCOC(=O)c1c(C)[nH]c(C)c1C(=O)COC(=O)/C=C/c1ccc(OC(F)F)cc1 | 33.2* | -0.5 | 2.7 | -15.9 | 1.9
Cc1ccc2nc(-c3ccc(Cl)s3)c(Nc3ccc4c(c3)OCCO4)n2c1 | -2.5 | -5.7 | -20.3 | · | 2.0
Cc1ccc(OCCSc2nc3ccccc3n2CCC(=O)O)cc1 | -2.7 | 3.6 | -22.7 | 5.6 | -2.8
Cc1cc(C)n(CCc2nc3c4ccccc4nc(N4CCN(c5ccc(F)cc5)CC4)n3n2)n1 | -5.0 | -10.9 | 10.6 | · | 0.2
CCOc1cc(NC(=S)Nc2ccc(Cl)cc2)c(OCC)cc1NC(C)=O | 1.1 | 3.1 | -40.0* | 0.4 | 8.9
CN(Cc1ccccc1)C(=O)COC(=O)C1CCN(S(=O)(=O)c2ccc(Cl)c(C(F)(F)F)c2)CC1 | -1.9 | 0.7 | 19.7 | -3.5 | 8.3
COc1ccc(S(=O)(=O)N2CCC(C(=O)N[C@@H](C)C(=O)NCc3ccc(F)cc3)CC2)cc1 | 3.0 | -12.3 | -34.9* | -3.9 | -0.4
COC(=O)c1ccccc1NC(=O)CNc1ccc(F)c(S(=O)(=O)N2CCOCC2)c1 | 2.4 | 5.5 | -50.8* | -1.5 | -0.2
CC(=O)Oc1c(C)cc(Cl)cc1C(=O)Nc1ccc([N+](=O)[O-])cc1Cl | -10.4 | 4.6 | -21.3 | 4.4 | 33.7*
CCOc1cc2c(cc1OCC)C(c1c(F)cccc1Cl)CC(=O)N2 (stereo not given) | -2.0 | 0.5 | 4.1 | · | 1.1
NS(=O)(=O)OCCCc1ccccc1 | -3.2 | -9.3 | -37.0* | ? | 0.8
CCCCN1C(=O)C(CC(=O)NC2CCCCC2)CC(C(=O)N2CCOCC2)=C1C (stereo not given) | · | 8.3 | · | -53.5* | ·
COC(=O)C1(Cc2cc(-c3ccc(OC)cc3OC)no2)CCN(C(=O)OC(C)(C)C)CC1 | -0.7 | 77.1* | -3.6 | -13.1 | -1.5
SMILES | D1 PAM | D3 ag | D1 antag | D3 antag | D1 agonist
CCN1CCN(S(=O)(=O)c2ccc(Cl)c(C(=O)Nc3ccc(OC(F)F)cc3)c2)CC1 | -13.3 | -8.3 | -32.7* | -17.6 | 7.8
S=C(NC1CCCC1)NC1CC1 | -5.3 | -4.6 | -40.6* | 7.3 | 5.8
CCc1ccc(CN2C(=O)c3ccccc3C2C(=O)NC2CCCCCC2)cc1 (stereo not given) | 2.3 | 4.9 | -6.6 | · | -2.1
COC(=O)c1ccc(S(=O)(=O)N(Cc2ccccc2)Cc2ccccc2)n1C | -4.2 | 0.5 | -40.4* | 33.4 | 10.6
CCN1CCCC1CN(Cc1cc2ccc(C)cc2[nH]c1=O)C(=S)Nc1cccc(OC)c1 (stereo not given) | 4.7 | -14.3 | -0.9 | -88.2* | -1.2
COc1ccc(NC2CCCN(C(=O)c3ccc(C(C)=O)s3)C2)cc1 (stereo not given) | 1.1 | -1.1 | -2.5 | -4.6 | 0.8
CN(Cc1ccccc1)S(=O)(=O)c1ccc(NS(=O)(=O)Cc2ccccc2)cc1 | 0.4 | -33.0 | -34.3* | 43.7 | 4.4
CCN(CC)c1ccc(NC(=O)CN2C(=O)c3cccnc3Oc3ccccc32)c(C)c1 | -4.7 | -9.3 | -15.1 | · | 0.8
CCN(CC)C(=O)CSc1nc2cc3c(cc2c(=O)n1CCCCCC(=O)NCCc1ccc(OC)c(OC)c1)OCO3 | -2.9 | 2.5 | -7.1 | · | 0.2
C/C(=N\NC(=O)C(=O)Nc1cccc(C(F)(F)F)c1)c1ccc(Cl)s1 | -2.6 | 7.8 | -39.0* | 7.7 | 6.8
CN(CCCC(=O)N1CCCC(C(N)=O)C1)S(=O)(=O)c1ccc(F)cc1 (stereo not given) | 1.0 | 0.3 | 4.4 | 8.5 | -0.2
COC(=O)c1ccc(NC(=O)CSc2ccccc2)cc1 | -3.7 | 4.1 | -75.2* | 6.7 | 2.1
COc1cc(CNCCc2c[nH]c3ccccc23)ccc1OCc1ccccc1F | -9.1 | -18.0 | 24.8 | -55.7* | 28.4
CC(C)(C)NC(=O)c1cccc(NC(=O)CSc2ccc(Cl)cc2)c1 | -11.2 | -7.1 | -59.2* | -12.6 | 10.4
O=C(N/N=C/c1cc([N+](=O)[O-])ccc1O)c1cccc2ccccc12 | -3.4 | · | 2.9 | · | 2.5
CC(C)(C)NC(=O)c1ccc(Sc2ccccc2)c([N+](=O)[O-])c1 | -0.4 | -4.0 | -28.7 | -50.2* | 2.6
Cn1nnnc1SCCCNCc1ccccc1OCc1ccc(Cl)cc1 | -0.1 | -22.4 | -38.8* | · | 75.1*
Cc1ccccc1Cn1nc(C)c(NC(=O)c2noc3c2CC(C(C)(C)C)CC3)c1C (stereo not given) | -1.4 | 33.7* | 2.0 | 3.5 | 1.9
Cc1ccc(OCC(=O)OC2=C(C(=O)c3ccccc3)N(C)S(=O)(=O)c3ccccc32)cc1 | -6.7 | -14.2 | -16.2 | · | 0.1
Cn1c(C(=O)Nc2ccc(OC(F)(F)F)cc2)cc2c(=O)n3ccccc3nc21 | -0.3 | -8.7 | 2.5 | · | 4.2
CCNc1cc2oc(=O)c(CN3CCOCC3)c(C)c2cc1C | -2.1 | -11.6 | 5.9 | -66.9* | -0.2
N#CCCNCC1(c2ccccc2)CCCC1 | -6.0 | 4.0 | -4.5 | -54.4* | 0.5
Cc1ccc(C(=O)NCCN2CCN(C(=O)c3ccc(C)c(C)c3)CC2)cc1C | -3.4 | -28.3 | 4.7 | -98.2* | 0.2
CCCOc1cccc(C2C(C(=O)c3cccs3)=C(O)C(=O)N2Cc2cccnc2)c1 (stereo not given) | 4.8 | 9.7 | -0.5 | 1.8 | 4.0
Clc1cccc(OCCN2CCOCC2)c1 | 2.7 | 3.6 | 17.7 | -66.2* | 2.1
COc1ccc([C@]23Cc4ccccc4C(O2)C2=C(O3)C(=O)c3ccccc3C2=O)cc1 | -3.1 | · | -1.6 | · | 1.4
